Compound activity from PubChem BioAssay.
Sampled rows, rich in hits. Any-hit rate of the full collection: about 1%.
L3MBTL1 inh = inhibitors of human L3MBTL1; 230,000 tested, 0.66% active; AID 485360; AlphaScreen L3MBTL1–H3K9me1 peptide binding; Potency, µM (doses to about 57.1 µM), inactives show top-dose activity, negative = inhibition, most hits filed as inhibitors; Q9Y468; also: nearly all actives have a fitted effect of over 60% in size
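Read-out is AlphaScreen signal from streptavidin donor and nickel chelate acceptor beads (10 ug/mL final each) bridging L3MBTL1 (50 nM) and biotinylated K9-monomethylated H3(1-15) peptide (75 nM), after 30 min compound exposure at room temperature.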
BLM inh = Bloom syndrome helicase (human) inhibition. Potency, µM (top dose mostly 56.1 µM), for inactives: top-dose activity change, negative = inhibition, most hits filed as inhibitors. 350,000 tested, 0.2% active. AID 2528. recombinant BLM DNA unwinding, fluorescence dequenching;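 also: plate controls were vehicle for no effect and no enzyme for full effect; nearly all actives have a fitted effect of over 35% in size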
APE1 inh-1 = blocks human APE1 abasic DNA cleavage; recombinant APE1, TAMRA/BHQ-2 abasic DNA cleavage fluorescence; Potency, µM (highest dose often 65.8 µM), for inactives: top-dose activity change, negative = inhibition, most hits filed as inhibitors; 350,000 tested, 0.35% active;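 also: plate controls were vehicle for no effect and reference inhibitor for full effect; nearly all actives have a fitted effect of over 55% in size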
Target sequence (P27695 whole entry, looked up): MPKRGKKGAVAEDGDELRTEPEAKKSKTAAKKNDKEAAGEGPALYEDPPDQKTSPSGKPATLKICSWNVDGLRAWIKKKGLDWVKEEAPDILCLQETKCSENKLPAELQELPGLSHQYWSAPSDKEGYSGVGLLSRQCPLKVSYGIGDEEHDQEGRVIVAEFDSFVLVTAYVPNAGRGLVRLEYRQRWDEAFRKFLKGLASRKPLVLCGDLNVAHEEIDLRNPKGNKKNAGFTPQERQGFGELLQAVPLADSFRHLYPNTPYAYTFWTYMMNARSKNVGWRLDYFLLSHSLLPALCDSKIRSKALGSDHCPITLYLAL
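Step 1: APE1 (0.75 nM) with compound, 15 min RT. Step 2: add 50 nM fluorophore/quencher THF duplex. Step 3: three fluorescence reads 60 s apart (525/598 nm); read 3 minus read 1 = reaction progress.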
WRN inhibitor = blocks human WRN helicase; WRN helicase unwinding, fluorescent forked duplex, kinetic; 360,000 tested, 0.46% active; Potency, µM (series often up to 114 µM), for inactives: at the top dose activity change, negative = inhibition, most hits filed as inhibitors; AID 651768; Q14191; also: nearly all actives have a fitted effect of over 55% in size
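WRN at 20 nM final preincubated with compound 15 min at room temperature; reaction started with 100 nM fluorophore/quencher forked duplex oligonucleotide and 2 mM ATP final. Unwinding followed kinetically by red fluorescence (ex 525, em 598 nm).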
FEN1 inhibitor = human FEN1 inhibition; Recombinant FEN1 flap cleavage, fluorescence, 15 min; 390,000 tested, 0.35% active; P39748; Potency, µM (top dose mostly 114 µM), for the others: at the highest dose activity change, negative = inhibition, hits mostly inhibitors; also: nearly all actives have a fitted effect of over 65% in size
Target sequence (P39748 whole entry, looked up): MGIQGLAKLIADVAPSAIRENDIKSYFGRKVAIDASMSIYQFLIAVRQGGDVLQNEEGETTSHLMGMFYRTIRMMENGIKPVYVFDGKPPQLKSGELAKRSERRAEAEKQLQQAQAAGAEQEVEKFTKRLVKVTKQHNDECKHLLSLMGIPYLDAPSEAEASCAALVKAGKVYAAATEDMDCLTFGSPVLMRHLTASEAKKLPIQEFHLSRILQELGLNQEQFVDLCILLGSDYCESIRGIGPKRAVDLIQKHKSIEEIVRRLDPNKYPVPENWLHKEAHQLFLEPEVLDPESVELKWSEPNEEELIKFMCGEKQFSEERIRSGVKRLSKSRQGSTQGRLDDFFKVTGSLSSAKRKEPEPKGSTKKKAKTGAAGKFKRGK
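Compounds are tested as a concentration series against 10 nM FEN1; after a 15 min room-temperature preincubation, 50 nM substrate starts cleavage, with plate reads at 0 and 15 min. Normalized responses are fitted by a Hill equation.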
RECQ1 helicase = inhibitors of human RECQ1 DNA helicase; Potency, µM (top dose mostly 57.3 µM), for the others: top-dose activity, negative = inhibition, usual class: inhibitors; 240,000 tested, 0.54% active; RECQ1 DNA unwinding, red fluorescence kinetic read; P46063;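 also: plate controls were vehicle for no effect and no enzyme for full effect; nearly all actives have a fitted effect of over 30% in size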
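RECQ1T1 50 nM; forked duplex (20 bp + 30-nt ss tails) 200 nM, ATP 2 mM final; pH 8.0, 2 mM MgCl2, 2.5 ug/ml poly(dI-dC); 15 min compound preincubation; discontinuous kinetic read over 2 h at RT.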
DNA dye displace = counter-screen for APE1 inhibitors: DNA dye displacement. shares compounds with APE1 inh-1. DNA fluorescent dye displacement counterscreen, fluorescence. Potency, µM (highest dose often 28.5 µM), without a hit: at the top dose activity change, negative = inhibition, hits mostly inhibitors. 480 tested, 7% active. AID 2564;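 also: loss of thiazole orange fluorescence as the dye is displaced from duplex DNA; 0% = ThO with dsDNA and no compound and -100% = ThO without dsDNA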
Endo IV inh = counter-screen for APE1 inhibitors: inhibitors of E. coli endonuclease IV; shares compounds with APE1 inh-1; E. coli Endo IV, fluorogenic AP-site DNA cleavage; Potency, µM (doses to about 27.1 µM), for inactives: at the top dose activity change, negative = inhibition, actives largely listed as inhibitors; 560 tested, 4% active; AID 2565;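 also: plate controls were uninhibited enzyme wells for no effect and no enzyme buffer wells for full effect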
APE1 inh-2 = APE1 (human) endonuclease inhibition, confirmation | Potency, µM (doses to about 57.1 µM), without a hit: top-dose activity change, negative = inhibition, actives largely listed as inhibitors | 750 tested, 44% active | purified APE1, fluorogenic abasic-site DNA cleavage | shares compounds with APE1 inh-1; also: nearly all actives have a fitted effect of over 30% in size
APE1 FP = APE1 (human) DNA binding inhibition, fluorescence polarization. shares compounds with APE1 inh-1. APE1 binding to TAMRA-labelled double-stranded DNA, fluorescence polarization displacement. Potency, µM (titrated, usually from 28.5 µM), inactives show at the top dose activity, negative = inhibition, usual class: inhibitors. 480 tested, 7% active. AID 2573
* hit, by the source's call; i = inactive; ? = inconclusive; . = no result given; [ ] = remark or other dose. Calls follow the shape of the dose curve; as a rule, active = well fitted curve in the direction sought with a large enough effect; inconclusive = small, poorly fitted or top-dose-only effect, or another doubt; inactive = no such curve, though single readings can be large; an effect the other way counts as inactive or inconclusive. Unless noted, % is scaled to controls: 0 for no effect and ±100 for the full control effect; potency is read from the fitted curve at half-maximal effect.

SMILES	L3MBTL1 inh	BLM inh	APE1 inh-1	WRN inhibitor	FEN1 inhibitor	RECQ1 helicase	Endo IV inh	APE1 inh-2	others
O=C(Nc1cccc(O)c1)c1ccc(NC(=O)c2cccs2)cc1	.	-1%	18%	?	-6%	.	.	.
O=C(CN1CCN(C(=O)C2CCN(C(=O)/C=C/c3ccccc3)CC2)CC1)Nc1ccc(F)cc1	.	.	.	7%	3%	.	.	.
CCn1nc(C(=O)Nc2nc3ccccc3[nH]2)c2ccccc2c1=O	-9%	6%	-2%	0%	3%	0%	.	.
Cc1noc(/C=C/c2ccccc2F)c1S(=O)(=O)N1CCC(C(=O)N2CCOc3ccccc32)CC1	.	-4%	.	.	-2%	.	.	.
CCOc1ccccc1Nc1ncnc2c1c(-c1ccccc1)cn2-c1ccc(OC)cc1	.	-5%	.	.	-16%	.	.	.
CN(Cc1ccccc1)C(=O)CCS(=O)(=O)c1ccc2c(c1)oc(=O)n2C	.	2%	23%	3%	22%	.	.	.
CCCN(C)C1CN(Cc2cn(CCCC(=O)OC)nn2)S(=O)(=O)C1 (stereo not given)	.	.	.	5%	.	.	.	.
C=CCOC(/C=C/c1ccccc1)C[Si](C)(C)C (stereo not given)	.	0%	-4%	.	-6%	-6%	.	.
O=C1C(NS(=O)(=O)c2cccs2)=C(N2CCOCC2)C(=O)c2ccccc21	-15%	-9%	-8%	-9%	-20%	-4%	.	.
CC1(C)CC(=O)C=C(NCc2ccccc2)C1	1%	0%	?	-4%	4%	i	1%	?	DNA dye displace=-2%;APE1 FP=13%
COc1ccc(-c2cc(=O)c3c(O)c(OC)c(OC)c(OC)c3o2)cc1OC	.	6%	-3%	.	.	-1%	.	.
CC1(C)C(=O)CC[C@@]2(C)[C@H]1CC[C@@]1(C)CC3=C(CC[C@@H]12)[C@@]1(C)CCC(=O)C(C)(C)[C@@H]1CC3	4%	.	0%	.	.	.	.	.
CCCCC[C@H](O)/C=C/[C@@H]1[C@@H](C/C=C\CCCC(=O)OC)[C@@H](O)C[C@H]1O	?	-19%	7%	12%	?	-1%	.	-14%
CCOC(=O)c1cccc(NC(=O)Cn2ncc3c4ccccc4n(Cc4ccccc4)c3c2=O)c1	.	-4%	.	.	3%	.	.	.
COC/C=C/C1=CC2=CC(=O)C(C)(OC(=O)c3ccco3)C(=O)C2=CO1 (stereo not given)	.	-14%	20µM*	.	.	28µM*	?	?	DNA dye displace=?;APE1 FP=13µM*
COc1ccc(/C(C)=N/Nc2ccccc2Cl)c(O)c1	-15%	-5%	?	-19%	15%	-10%	.	?
COc1cc2ncnc(N3CCN(C(=O)Nc4ccc(Oc5ccccc5)cc4)CC3)c2cc1OC	.	.	.	.	-1%	.	.	.
Cc1cc[n+](-c2[nH]c(=O)sc2/C=N/N=C(\[O-])c2ccccc2)cc1C	-20%	-14%	18µM*	0%	-1%	28µM*	8%	?	DNA dye displace=141%;APE1 FP=-7%
O=c1ccc2c(OCCCCc3ccccc3)c3ccoc3cc2o1	.	.	-4%	.	.	-2%	-12%[57.1 µM]	-30%
COc1ccc2c(c1)c(=O)oc1cc(OCC(=O)N3CCC(C)CC3)ccc12	?	-28%	16µM*	?	?	40µM*	0%	5µM*	DNA dye displace=-9%;APE1 FP=?
COc1ccc2c(c1)c(=O)oc1cc(OCC(=O)N3CCCC(C)C3)ccc12 (stereo not given)	-5%	-7%	?	-21%	2%	i	.	.
CCOC(=O)C[C@@H](CC(C)=O)C(=O)OCC	.	1%[12.4 µM]	20%[12.4 µM]	.	.	-1%[11.5 µM]	.	.
COc1ccc(C(=O)c2ccc(CC#N)s2)cc1	-11%	-5%	1%	-18%	-14%	-1%	.	-25%
COc1ccc(OCC(=O)OCCN2C(=O)c3ccccc3C2=O)cc1	-10%	-21%	?	-13%	-4%	-10%	4%	?	DNA dye displace=-9%;APE1 FP=8%
Cc1nn(-c2ccc(Cl)cc2)c(=O)c2ccccc12	14%	-4%	-2%	-2%	-8%	i	.	.
SMILES	L3MBTL1 inh	BLM inh	APE1 inh-1	WRN inhibitor	FEN1 inhibitor	RECQ1 helicase	Endo IV inh	APE1 inh-2	others
N=C1C(c2nc3ccccc3s2)=C(O)CN1NC(=O)c1c[nH]c2ccccc12	9%	-16%	?	-13%	-10%	i	1%	?	DNA dye displace=38%;APE1 FP=22%
O=C(Nc1ccc2nc(-c3ccco3)c(-c3ccco3)nc2c1)N1CCCCCC1	3.5µM*	5.6µM*	3.5µM*	13µM*	50µM*	5.6µM*	?	4µM*	DNA dye displace=?;APE1 FP=13µM*
COc1ccc(-c2csc(/C(C#N)=C\c3ccc(O)c([N+](=O)[O-])c3)n2)cc1OC	-15%	-6%	1%	?	-32%	i	.	.
Cc1ccc(NC(=O)CSc2nc(N)c3c4c(sc3n2)CSC(C)(C)C4)cc1	-12%	-9%	-3%	-16%	-1%	-10%	.	.
COc1cccc(-n2c(C)cc(/C=C3/C(=N)N4C(=NC3=O)SN=C4S(C)(=O)=O)c2C)c1	.	-23%	18%	-18%[57.1 µM]	-15%	-12%	.	.
CSc1nsc(/C=C/Nc2ccc(F)cc2F)c1C#N	?	-21%	-11%	-35%[57.1 µM]	-13%	i	.	.
O=C1CCCC2=C1Sc1ccc(Cl)cc1N2	-7%	-4%	8%	-10%	-20%	-6%	.	.
O=C(CSc1nnc(-c2ccccn2)o1)Nc1ccccc1F	.	1%	10%	-12%	1%	.	.	.
O=C(COC(=O)CCS(=O)(=O)c1ccccc1)NC(=O)c1ccc(OC(F)F)cc1	0%	.	7%	-14%	5%	.	.	.
Cc1ncc(CO)c(/C=N/NC(=O)c2cc(O)c(O)c(O)c2)c1O	1.6µM*	5.6µM*	4µM*	.	.	14µM*	156%	?	DNA dye displace=-10%;APE1 FP=5%
O=C(CSc1nc2ccccc2c(=O)[nH]1)Nc1ccc(C(=O)O)cc1	-5%	-2%	-7%	-30%	1%	16%	.	-9%
COc1ccccc1/C=C1\SC(=S)N(CCC(=O)Nc2ccc(C(=O)O)c(O)c2)C1=O	.	-9%	-3%	-11%[11.6 µM]	?	.	.	.
O=C(Nc1ccc([N+](=O)[O-])cc1Cl)c1cc(Cl)cc(Cl)c1O	.	.	.	.	4%	.	.	.
Clc1ccccc1-c1ccc2ncnc(NCc3cccs3)c2c1	6%	.	-6%	.	-2%	.	.	.
Cc1cc(C(=O)O)ccc1-c1ccc(/C=C2\NC(=O)N(Cc3ccc(F)cc3)C2=O)o1	.	5%	13µM*	?	?	-28%	4%	40µM*	DNA dye displace=?;APE1 FP=-1%
O=C(O)c1cccc(-n2cccc2/C=C2\NC(=O)N(Cc3ccc(F)cc3)C2=O)c1	?	-9%	10µM*	?	?	-28%	-4%	10µM*	DNA dye displace=-6%;APE1 FP=?
